# This excerpt belongs to a sample that is enriched for the strongest signals.
# Key:
# Test in all cases: glycan array binding signal (z-score within array); higher = stronger binding
# Details in all cases: glycan notation: IUPAC condensed, linker removed
# [1] = target: Fuc(a1-2)Gal(b1-3)GlcNAc(b1-3)[Fuc(a1-2)Gal(b1-3)GlcNAc(b1-6)]GalNAc
# Method in brief: (§1)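 Glycan array data came from 3228 arrays in the Consortium for Functional Glycomics database, and only arrays with an available protein sequence were kept. Glycan names were put into IUPAC-condensed notation, and columns mapping to the same glycan were averaged. The binding signal is a within-array Z-score, averaged across arrays of one protein sequence run at different concentrations or buffers and across linkers. A negative Z-score can be read as non-binding.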
# [2] = target: Fuc(a1-2)Gal(b1-4)Glc6S
# Method in brief: as §1
# [3] = target: Fuc(a1-2)Gal(b1-4)GlcNAc(b1-2)Man(a1-3)[Fuc(a1-2)Gal(b1-4)GlcNAc(b1-2)Man(a1-6)]Man(b1-4)GlcNAc(b1-4)[Fuc(a1-6)]GlcNAc
# Method in brief: as §1
# [4] = target: Fuc(a1-2)[Gal(a1-3)]Gal(b1-3)GalNAc
# Method in brief: as §1
# [5] = target: Fuc(a1-2)[Gal(a1-3)]Gal(b1-4)GlcNAc(b1-3)[Fuc(a1-2)[Gal(a1-3)]Gal(b1-4)GlcNAc(b1-6)]GalNAc
# Method in brief: as §1
# [6] = target: Fuc(a1-2)[GalNAc(a1-3)]Gal(b1-4)GlcNAc(b1-3)Gal(b1-4)GlcNAc(b1-3)Gal(b1-4)GlcNAc
# Method in brief: as §1
# [7] = target: Fuc(a1-3)[Gal(b1-4)]Glc6S
# Method in brief: as §1
# [8] = target: Fuc(a1-3)[Gal(b1-4)]GlcNAc(b1-6)GalNAc
# Method in brief: as §1
# [9] = target: Fuc(a1-3)[Gal(b1-4)]GlcNAc6S
# Method in brief: as §1
# [10] = target: Gal(a1-2)Gal
# Method in brief: as §1
# [11] = target: Gal(a1-4)Gal(b1-4)Glc
# Method in brief: as §1
# [12] = target: Gal(a1-4)Gal(b1-4)GlcNAc(b1-2)Man(a1-3)[Gal(a1-4)Gal(b1-4)GlcNAc(b1-2)Man(a1-6)]Man(b1-4)GlcNAc(b1-4)GlcNAc
# Method in brief: as §1
# [13] = target: Gal(b1-3)GlcNAc(b1-2)Man(a1-3)[Gal(b1-3)GlcNAc(b1-2)Man(a1-6)]Man(b1-4)GlcNAc(b1-4)GlcNAc
# Method in brief: as §1
# [14] = target: Gal(b1-3)GlcNAc(b1-3)Gal(b1-4)GlcNAc(b1-2)Man(a1-3)[Gal(b1-3)GlcNAc(b1-3)Gal(b1-4)GlcNAc(b1-2)Man(a1-6)]Man(b1-4)GlcNAc(b1-4)GlcNAc
# Method in brief: as §1
# [15] = target: Gal(b1-3)GlcNAc(b1-3)Gal(b1-4)GlcNAc(b1-6)[Gal(b1-3)GlcNAc(b1-3)]Gal(b1-4)Glc
# Method in brief: as §1
# [16] = target: Gal(b1-3)GlcNAc(b1-3)Gal(b1-4)[Fuc(a1-3)]GlcNAc(b1-6)[Gal(b1-3)GlcNAc(b1-3)]Gal(b1-4)Glc
# Method in brief: as §1
# [17] = target: Gal(b1-3)GlcNAc(b1-3)GalNAc
# Method in brief: as §1
# [18] = target: Gal(b1-3)GlcNAc(b1-6)Gal(b1-4)GlcNAc
# Method in brief: as §1
# [19] = target: Gal(b1-3)[Fuc(a1-4)]GlcNAc(b1-3)Gal(b1-4)[Fuc(a1-3)]GlcNAc
# Method in brief: as §1
# [20] = target: Gal(b1-4)GlcNAc
# Method in brief: as §1
# [21] = target: Gal(b1-4)GlcNAc(b1-3)Gal(b1-4)GlcNAc
# Method in brief: as §1
# [22] = target: Gal(b1-4)GlcNAc(b1-3)Gal(b1-4)GlcNAc(b1-2)[Gal(b1-4)GlcNAc(b1-3)Gal(b1-4)GlcNAc(b1-6)]Man(a1-6)[Gal(b1-4)GlcNAc(b1-3)Gal(b1-4)GlcNAc(b1-2)Man(a1-3)]Man(b1-4)GlcNAc(b1-4)GlcNAc
# Method in brief: as §1
# [23] = target: Gal(b1-4)GlcNAc(b1-3)Gal(b1-4)GlcNAc(b1-3)Gal(b1-4)GlcNAc(b1-3)Gal(b1-4)GlcNAc(b1-2)Man(a1-3)[Gal(b1-4)GlcNAc(b1-3)Gal(b1-4)GlcNAc(b1-3)Gal(b1-4)GlcNAc(b1-3)Gal(b1-4)GlcNAc(b1-2)Man(a1-6)]Man(b1-4)GlcNAc(b1-4)[Fuc(a1-6)]GlcNAc
# Method in brief: as §1
# [24] = target: Gal(b1-4)GlcNAc(b1-3)Gal(b1-4)GlcNAc(b1-3)Gal(b1-4)GlcNAc(b1-3)Gal(b1-4)GlcNAc(b1-3)Gal(b1-4)GlcNAc(b1-3)Gal(b1-4)GlcNAc(b1-2)Man(a1-3)[Gal(b1-4)GlcNAc(b1-3)Gal(b1-4)GlcNAc(b1-3)Gal(b1-4)GlcNAc(b1-3)Gal(b1-4)GlcNAc(b1-3)Gal(b1-4)GlcNAc(b1-3)Gal(b1-4)GlcNAc(b1-2)Man(a1-6)]Man(b1-4)GlcNAc(b1-4)GlcNAc
# Method in brief: as §1
# [25] = target: Gal(b1-4)GlcNAc(b1-3)Gal(b1-4)GlcNAc(b1-3)GalNAc
# Method in brief: as §1
# [26] = target: Gal(b1-4)GlcNAc(b1-3)GalNAc
# Method in brief: as §1
# [27] = target: Gal(b1-4)GlcNAc(b1-3)[Gal(b1-4)GlcNAc(b1-6)]Gal(b1-4)GlcNAc
# Method in brief: as §1
# [28] = target: Gal(b1-4)GlcNAc(b1-6)[Gal(b1-4)GlcNAc(b1-3)]GalNAc
# Method in brief: as §1
binder,measurement,setting,value
PX9937J-pdi-523-26-523 (Parabacteroides distasonis) (protein) EPVSSISDANYWKSPDLFKAFNIGLHGLLRSQSSYNIFVLGEPRSDIYGDQPFGGEATQGVERFSYNTINAEFTGISNFANFYTTLNQINLMIRRTNETDLLGEAEKNYYLGQAYGLRAYIYFHLLRSWGDVIITTEPTLGSELDISHLDKAASPASEVMDLIKKDIDASEKAFGGDYSYKQGKCYWSKPATLMLKGEVYLWSGRQMGGGTGDYTVAKTALQDLQQNGNLKLQEKFTDVFSFNNKENSEMIFALHSGKEDDFMMWRDYNWRNNMVPQREYMAGYCDETGTPFLEIPGYNLQGLMRYQVKKDHYLKSFREGDTRLKGTLKAVYKKHEDGTLEYIAPIQYKFQGTTLEGSNERSWYDDYPIYRYADALLLLAEAKALLGEDPSTEINAVRERAYGSEYFNAHKNEVAYPNDKGSFYNDNPFEAGDENVMEAILKERLREFFFEGKRWYDLRRFGKDYVLKYTTAQESRLLWPINEGALTNNPALKQTPGY,glycan array binding signal (z-score),[1],-0.127
same,glycan array binding signal (z-score),[2],-0.759
same,glycan array binding signal (z-score),[3],0.953
same,glycan array binding signal (z-score),[4],-0.16
same,glycan array binding signal (z-score),[5],-0.426
same,glycan array binding signal (z-score),[6],-0.377
same,glycan array binding signal (z-score),[7],-0.103
same,glycan array binding signal (z-score),[8],-0.093
same,glycan array binding signal (z-score),[9],5.71
same,glycan array binding signal (z-score),[10],-0.363
same,glycan array binding signal (z-score),[11],0.596
same,glycan array binding signal (z-score),[12],2.9
same,glycan array binding signal (z-score),[13],-0.12
same,glycan array binding signal (z-score),[14],3.05
same,glycan array binding signal (z-score),[15],0.461
same,glycan array binding signal (z-score),[16],-0.698
same,glycan array binding signal (z-score),[17],-0.708
same,glycan array binding signal (z-score),[18],-0.374
same,glycan array binding signal (z-score),[19],-0.34
same,glycan array binding signal (z-score),[20],0.078
same,glycan array binding signal (z-score),[21],-0.225
same,glycan array binding signal (z-score),[22],10.4
same,glycan array binding signal (z-score),[23],0.026
same,glycan array binding signal (z-score),[24],8.6
same,glycan array binding signal (z-score),[25],6.57
same,glycan array binding signal (z-score),[26],-0.086
same,glycan array binding signal (z-score),[27],-0.21
same,glycan array binding signal (z-score),[28],-0.149

# — the supplement of paper PMC8728848
